# Tau fluor cs: counter-screen for tau fibril formation inhibitors. tau K18 P301L Alexa594 fluorescence, heparin fibrillization. Potency, µM (doses to about 57.7 µM). 0.93% of 280,000 active. AID 1463; active = well fitted curve in the direction sought with a large enough effect; inconclusive = small, poorly fitted or top-dose-only effect, or another doubt; inactive = no such curve, though single readings can be large; an effect the other way counts as inactive or inconclusive; also: nearly all actives have a fitted effect of over 55% in size
#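 Human tau K18 P301L (15 uM unlabeled, 0.24 uM Alexa 594-labeled) in 100 mM sodium acetate pH 7 with 20 uM heparin, 6 hr at 37 C. ThT 30 uM added, 1 hr ambient; Alexa 594 FP and total fluorescence read at 555/632 nm.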
# JMJD2E inh: JMJD2E (human) inhibition. 1.6% of 230,000 active. JMJD2E catalytic domain, FDH-coupled NADH fluorescence (FDH is formaldehyde dehydrogenase). Potency, µM (highest dose often 57.1 µM), usual class: inhibitors; also: nearly all actives have a fitted effect of over 50% in size
# Target sequence (B2RXH2 1-337 limits assumed): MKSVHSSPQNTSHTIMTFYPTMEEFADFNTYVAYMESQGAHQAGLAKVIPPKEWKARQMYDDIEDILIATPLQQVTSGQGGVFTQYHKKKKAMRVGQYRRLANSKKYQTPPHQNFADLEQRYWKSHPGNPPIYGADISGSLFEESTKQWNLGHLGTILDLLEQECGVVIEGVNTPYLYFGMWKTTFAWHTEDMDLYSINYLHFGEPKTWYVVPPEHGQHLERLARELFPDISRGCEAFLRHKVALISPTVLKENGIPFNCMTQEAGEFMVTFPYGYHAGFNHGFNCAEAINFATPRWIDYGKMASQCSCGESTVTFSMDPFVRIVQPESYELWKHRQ
# ALDH1A1 block: blocks purified human ALDH1A1 activity | 7.3% of 220,000 active | Potency, µM (doses to about 75.3 µM), most hits filed as inhibitors | Purified ALDH1A1, NADH fluorescence, propionaldehyde substrate
# HPGD inh: HPGD (human) dehydrogenase inhibition; P15428; purified HPGD, NADH fluorescence kinetic, PGE2 substrate; Potency, µM, usual class: inhibitors; 4.3% of 150,000 active
# Target sequence (P15428 whole entry, looked up): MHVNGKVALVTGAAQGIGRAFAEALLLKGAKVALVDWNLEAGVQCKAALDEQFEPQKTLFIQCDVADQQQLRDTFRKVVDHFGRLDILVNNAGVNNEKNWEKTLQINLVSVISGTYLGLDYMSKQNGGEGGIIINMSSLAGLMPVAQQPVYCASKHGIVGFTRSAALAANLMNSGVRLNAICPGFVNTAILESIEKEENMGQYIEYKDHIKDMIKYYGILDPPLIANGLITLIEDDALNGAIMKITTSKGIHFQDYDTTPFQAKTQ
#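 NADH formation kinetics: reaction with 30 uM PGE2 and 1 mM NAD+ (final), 20 nM enzyme, Tris-HCl pH 8 with Tween 20, after 15 min compound preincubation at room temperature. Fluorescence change, last versus first of five reads.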
# Tau fibril ThT: tau fibrillization inhibition (ThT binding). recombinant tau K18 P301L (four-repeat tau fragment), heparin-induced fibrillization, ThT fluorescence. 2.1% of 270,000 active. P10636. AID 1460. Potency, µM (series often up to 57.4 µM), most hits filed as inhibitors; active = well fitted curve in the direction sought with a large enough effect; inconclusive = small, poorly fitted or top-dose-only effect, or another doubt; inactive = no such curve, though single readings can be large; an effect the other way counts as inactive or inconclusive; also: nearly all actives have a fitted effect of over 55% in size
#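 K18 P301L tau (15 uM + 0.24 uM Alexa 594-tagged), heparin 20 uM, NaOAc pH 7, 6 h 37 C; ThT 30 uM, 1 h RT, ex 450/em 510 nm.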
# Tau FP inhib: blocks human tau fibril formation measured by polarization. P10636. K18 P301L tau heparin fibrillization, Alexa594 FP, 6 h. Potency, µM (highest dose often 57.7 µM), hits mostly inhibitors. 0.39% of 280,000 active; active = well fitted curve in the direction sought with a large enough effect; inconclusive = small, poorly fitted or top-dose-only effect, or another doubt; inactive = no such curve, though single readings can be large; an effect the other way counts as inactive or inconclusive; also: nearly all actives have a fitted effect of over 55% in size
#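 Recombinant K18 P301L […], labeled with Alexa 594 at 0.24 uM over 15 uM unlabeled; heparin inducer 20 uM final; 37 C, 6 hr; FP endpoint.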
# Numbers stand for hits; i = inactive; ? = inconclusive; nt = no result shown; [ ] = dose if it differs, or a comment. Most compounds without a hit are left out; they make up all but 9.9% or so of the library. Unless noted, calls follow the shape of the dose curve; as a rule, active = well fitted inhibition curve with a large enough effect (not every such curve was filed as active); inconclusive = small, poorly fitted or top-dose-only effect, or another doubt; inactive = no such curve, though single readings can be large or run the other way.
SMILES,Tau fluor cs,JMJD2E inh,ALDH1A1 block,HPGD inh,Tau fibril ThT,Tau FP inhib
Cc1ccc(-c2nnn(CC(=O)N(Cc3cccs3)C(C(=O)NC3CCCC3)c3ccco3)n2)o1 (stereo unspecified),i,i,22.4µM,i,i,i
CCOc1ccc(NC(=O)c2oc3ccccc3c2NC(=O)Cc2ccc(F)cc2)cc1,?,nt,nt,nt,i,i
Cc1cccc(CNc2ccnc(-c3ccoc3)n2)c1,i,i,12.6µM,?,?,i
CC(C)Cn1c(Br)nc2c1c(=O)n(CCC#N)c(=O)n2C,i,i,i,18µM,i,i
COc1ccc(N/N=C/c2c(C(=O)O)ccc3ccccc23)cc1,?,25µM,nt,nt,?,i
Cc1sc(NC(=O)C2CCCC2)c(C#N)c1C,i,i,14µM,10µM,?,i
O=C1/C(=C/c2c[nH]c3ccccc23)CCC/C1=C\c1c[nH]c2ccccc12,7.94µM[quencher],?,1.26µM,i,?,i
Cc1ccc2[nH]c(C(=O)NN=C3CCCCC3)c(-c3ccccc3)c2c1,?,i,1.4µM,nt,?,i
O=C(Nc1cc(Cl)cc(Cl)c1)c1ccc(F)c(S(=O)(=O)N2CCN(c3ccccc3F)CC2)c1,i,nt,nt,nt,i,20µM
Cc1cc2cc(C(c3nnnn3Cc3ccco3)N3CCc4ccccc4C3)c(=O)[nH]c2cc1C (stereo unspecified),i,?,?,?,28.2µM,?
COCc1cc(S(=O)c2ccc(Cl)cc2)nc(C)n1 (stereo unspecified),i,i,18µM,nt,?,?
O=C(COc1ccc(/C=N/NC(=O)c2ccccc2)cc1)Nc1ccc([N+](=O)[O-])cc1,i,i,i,i,?,i
COc1ccc(S(=O)(=O)NC(C)(C)C)cc1-c1nnc2c3ccccc3c(C)nn12,i,i,i,i,i,i
Cc1cccc(NC(=O)Cn2c(SCC(=O)NCc3ccccc3)nc3ccccc32)c1C,i,nt,nt,nt,i,i
CC(C)C(=O)Nc1nnc(CSCc2ccccc2F)s1,i,i,i,i,i,i
Cc1ccc(CCNC(=O)CS(=O)Cc2nc(-c3cccs3)oc2C)cc1 (stereo unspecified),i,i,nt,nt,?,i
Cc1cccc(N=N/C(=C\O)C(=O)c2ccc(Br)cc2)c1,i,i,?,nt,22µM,i
O=C(NC(=S)Nc1ccc(-c2nc3ncccc3o2)cc1)c1ccccc1F,i,?,?,nt,?,i
O=C(Nc1nccs1)c1cc(-c2ccccc2)nc2ccccc12,?,i,i,18µM,i,?
CC(C)=NOC[C@@H](C)[C@H](OCc1ccccc1)C(C)C,i[11.6 µM],nt,i[13.5 µM],nt,i[11.5 µM],?
c1ccc(-n2nnnc2SCc2cccc3nsnc23)cc1,i,i,14µM,?,i,i
Cc1nn(CCCC(=O)N2CCc3ccccc3C2)c(=O)c2cc3sccc3n12,i,i,i,i,?,i
O=C(CSC1=NCCN1)Nc1ccccc1,nt,nt,i[13.5 µM],i,nt,nt
COc1ccc(C(=O)Nc2nc3c(s2)CCc2cc(OC)ccc2-3)cc1,11.2µM[quencher],nt,nt,nt,10µM,?
COC(=O)c1ccccc1O,nt,nt,i,i,nt,nt
SMILES,Tau fluor cs,JMJD2E inh,ALDH1A1 block,HPGD inh,Tau fibril ThT,Tau FP inhib
FC(F)Sc1ccc(NC(=S)NCC2CCCCC2)cc1,14.1µM[quencher],i,?,i,i,?
CC1CCC(O)([C@](C)(C(=O)O)c2ccccc2)CC1 (stereo partly specified),nt,nt,i[13.5 µM],i,nt,nt
O=C(NCc1cccnc1)c1cn(-c2ccccc2)nc1-c1ccccc1,i,i,4.47µM,nt,i,i
Cc1cc(C(=O)CSc2nncn2C)c(C)n1-c1ccccc1,i,i,i,nt,i,i
CCOc1ccccc1-n1c(SCC(=O)N2CCCc3ccccc32)nnc1-c1cccnc1,i,i,12.6µM,i,i,i
CCOC(=O)Cc1ccc(NC(=O)N(Cc2ccc(OC)cc2)C2CCN(C(C)=O)CC2)cc1,i,nt,nt,nt,i,i
O=C(CCC(=O)c1ccc(F)cc1)Nc1ccccc1Cl,i,i,i,i,i,i
CCN1CCc2c(sc(-n3cccc3)c2C(C)NC(=O)Nc2ccccc2C)C1 (stereo unspecified),i,nt,nt,nt,i,i
Cc1sc2nc(SCC(=O)N3CCOCC3)[nH]c(=O)c2c1C,i,i,i,16µM,i,i
O=C(O)/C=C\C(=O)Nc1ncn[nH]1,nt,nt,i[13.5 µM],i,nt,nt
O=C(O)C1CSC2c3ccccc3C(=O)N12 (stereo unspecified),i,i,7.51µM,?,i,i
O=C(CCCSc1nc2ccccc2[nH]1)N1CCN(c2ccc([N+](=O)[O-])cc2)CC1,i,i,?,i,0.79µM,i
CCOc1ccc(N(CC(=O)NCC2CCCO2)S(=O)(=O)c2ccc(SC)cc2)cc1 (stereo unspecified),i,i,3.98µM,i,i,i
O=C1c2[nH]nc(-c3ccc(Br)cc3)c2C(c2cccc(O)c2)N1c1ccc(Cl)cc1 (stereo unspecified),?,nt,nt,nt,i,12.6µM
O=C(O)CC12C[C@H]3C[C@@H](CC(O)(C3)C1)C2,nt,nt,i[13.5 µM],i,nt,nt
CCCC(C)c1nnc(NC(=O)CN2C(=O)c3ccccc3C2=O)s1 (stereo unspecified),i,i,28.2µM,nt,i,i
COC(=O)[C@H](C)NC(=O)Nc1cccc(C(F)(F)F)c1,i,i,i,i,i,i
O=C1C2=C(CCCC2)C(=O)N1CNc1ccccc1,i,i,i,nt,i,i
O=C(N/N=C/c1ccc([N+](=O)[O-])s1)c1ccccc1,i,i,i,nt,?,i
COC(=O)c1ccccc1-c1ccc(C(c2c(C)[nH][nH]c2=O)c2c(C)[nH][nH]c2=O)o1,i,i,i,nt,i,i
CCN1CCN(c2cc(N3CCc4ccccc4C3)c(F)cc2[N+](=O)[O-])CC1,i,i,i,nt,14µM,i
CCN(CC)c1ccc(NC(=O)c2cc(S(=O)(=O)N3CCc4ccccc43)cn2C)c(C)c1,i,nt,nt,nt,i,i
CCc1ccccc1,nt,nt,i,i,nt,nt
Nc1nc(SCC(=O)Nc2cc(S(=O)(=O)N3CCOCC3)ccc2Cl)n[nH]1,i,i,i,nt,i,i
O=C(C/C(=N/O)c1ccccc1O)C(F)F,i,i,i,16µM,i,i
SMILES,Tau fluor cs,JMJD2E inh,ALDH1A1 block,HPGD inh,Tau fibril ThT,Tau FP inhib
COC(=O)c1cc(NC(=O)Nc2ccc3snnc3c2)cc(C(=O)OC)c1,?,nt,nt,nt,i,?
Cc1occc1C(=O)N=Nc1c(O)n(C)c2ccccc12,i,i,i,i,?,i
CCOC(=O)C1CCN(Cc2ccccc2C)CC1,i,i,?,i,i,i
O=C(CN(Cc1ccco1)S(=O)(=O)c1ccccc1)N/N=C/c1ccccc1C(=O)O,i,i,i,nt,i,i
CCOC(=O)N/N=C/c1ccccc1-c1cc(OC)ccc1OC,i,i,i,i,i,i
O=C(O)c1ccc(CN2CCOCC2)o1,i,i,i,nt,i,i
COc1ccc2c(c1)C(=O)N(CCc1ccc(S(=O)(=O)NC(=O)NC3CCCCC3)cc1)C(=O)C2(C)C,nt,7.9µM,i,?,nt,nt
Cc1ccc(-c2cc(C(=O)O)c3cc(Br)ccc3n2)o1,i,?,?,?,20µM,?

# From PubChem BioAssay
